Assay outcomes: PubChem, The Scripps Research Institute Molecular Screening Center
Sampled rows, rich in hits. Any-hit rate of the full collection: about 4.8%.
hcDAF12 agonist: activates DAF-12 receptor from parasite H. contortus; activation, % at 6.8 µM; 370,000 compounds, 1.4% hits; HEK293 hcDAF-12 lit1-tk-luc reporter, luminescence; 0% DMSO, 100% Δ7-dafachronic acid; AID 652067;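 active = activation above the mean of all tested compounds plus 3 SD, cut at about 5.5% in these data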;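 also: 100% = response to 3 µM Δ7-dafachronic acid high control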
SMARCA2 act: activators of SMARCA2 function | MG213 cells, MMTV-luciferase reporter, dexamethasone, overnight | activation, % at 9.1 µM | 370,000 compounds, 1% hits | AID 652017; in the data active = activation above about 7.8%;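 also: 0% = vehicle wells and 100% = reference activator wells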
DAX1 inh-1: NR0B1 (DAX1) inhibition. 340,000 compounds, 0.99% hits. inhibition, % at 6.75 µM. P51843. HEK293 Gal4-DAX1 luciferase reporter, luminescence;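 active = inhibition above the mean over all tested compounds plus 3 SD, cut at about 4.2% in these data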;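 also: 0% = DAX1-transfected cells with DMSO and 100% = empty-vector control cells with DMSO; inhibition shows as a rise in luminescence from relieved DAX1 repression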
Target sequence (P51843 207-470 limits assumed): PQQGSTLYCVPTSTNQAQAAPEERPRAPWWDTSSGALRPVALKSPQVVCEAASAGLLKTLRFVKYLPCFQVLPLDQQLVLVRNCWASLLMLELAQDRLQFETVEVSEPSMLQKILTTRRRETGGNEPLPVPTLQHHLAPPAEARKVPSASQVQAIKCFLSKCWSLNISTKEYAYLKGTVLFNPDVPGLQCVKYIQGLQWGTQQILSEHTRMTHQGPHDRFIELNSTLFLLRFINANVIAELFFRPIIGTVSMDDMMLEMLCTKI
DAX1 inh-2: blocks DAX1 repression of SF-1 activated StAR promoter | AID 652010 | HEK293T StAR-luciferase reporter, SF-1/DAX-1 repression relief | 370,000 compounds, 1.1% hits | inhibition, % at 6.8 µM;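 active = inhibition above the mean over all tested compounds plus 3 SD, cut at about 3.6% in these data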;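 also: 0% = DAX-1 cells with DMSO and 100% = cells lacking DAX-1 with DMSO; higher inhibition means more luminescence from relief of DAX-1 repression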
ssDAF-12 act: S. stercoralis DAF-12 activation, primary screen; activation, % at 6.8 µM; AID 652126; 370,000 compounds, 1% hits; HEK293 ssDAF-12/GRIP1 lit1-tk-luc reporter, luminescence; % of 3 µM dafachronic acid response;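 active = activation above the mean over all tested compounds plus 3 SD, cut at about 0.9% in these data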;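 also: 0% = DMSO-only wells and 100% = 3 µM delta7-dafachronic acid wells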
hgDAF-12 ag: agonists of H. glycines DAF-12 nuclear receptor | HEK293 GAL4-hgDAF12 UAS-luciferase reporter, agonist luminescence; normalized to butyrate control | activation, % at 6.8 µM | 370,000 compounds, 1.8% hits | AID 687014;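 active = activation above a cutoff set at the mean of all screened compounds plus 3 SD, cut at about 10% in these data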;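 also: 0% = DMSO wells and 100% = sodium butyrate wells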
SMARCA2 conf: confirmation of SMARCA2 (BRM) function activators; shares compounds with SMARCA2 act; MG213 cells, MMTV-luciferase with dexamethasone, luminescence, overnight; MG213 cells expressing E1A, Rb sequestered; DMSO wells 0%, reference activator 100%; activation, % at 9.1 µM; 3,500 compounds, 30% hits; AID 652260;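 active = activation above its plate's cutoff, the mean activation of tested wells plus 3 SD, cut at about 7.9% in these data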
VP16 Luc act: counter-screen for SMARCA2 activators: GAL4-VP16 luciferase reporter activation | 3,500 compounds, 41% hits | activation, % at 9.1 µM | shares compounds with SMARCA2 act | HEK293 GAL4-VP16 pG5luc reporter, luciferase luminescence; scaled: DMSO wells 0%, SAHA wells 100%;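 active = activation above the solvent-only control well mean plus 3 SD, averaged across control plates, cut at about 5.2% in these data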
Starred values were filed as active, the others as inactive; . = not tested or not shown.

SMILES	hcDAF12 agonist	SMARCA2 act	DAX1 inh-1	DAX1 inh-2	ssDAF-12 act	hgDAF-12 ag	SMARCA2 conf	VP16 Luc act
CS(=O)(=O)c1ccc(Cl)c(NC(=O)Cc2ccccc2F)c1	0	-3	-1	0	-1	-2	.	.
C=CCN(CC#Cc1ccccc1)Cc1ccc(OC)cc1	2	-2	.	0	-1	-1	.	.
COC(=O)C1=C(C)N(C)C(=NCc2ccccc2)NC1c1cccc(Cl)c1 (configuration not stated)	0	-5	.	0	-1	1	.	.
COc1cc(/C=N/NC(=S)Nc2cccc(S(=O)(=O)N(C)C)c2)ccc1O	-2	9.8*	1	-1	-1	-2	2	5.8*
COc1cc(Cl)nn(-c2ccccc2)c1=O	-1	11*	1	0	-1	-2	-1	2
CC(/C=C/c1ccccc1F)=N\NC(=O)c1ccc(Cl)cc1	-1	-2	-1	0	-1	6	.	.
O=C1CCc2cc(Br)ccc2O1	-1	8.7*	2	-1	0	0	-2	1
COC(=O)[C@]12C[C@H](CC(=O)NCc3cccc(C(F)(F)F)c3)C(=O)N(Cc3ccc4c(c3)OCO4)C1=C[C@H](C(C)(C)C)O[C@@H]2C	2	-4	.	0	-1	2	.	.
Cc1ccc(S(=O)(=O)N2CC[C@@]3(Cc4ccccc4)Cc4ccccc4C[C@@H]23)cc1	0	.	.	.	-2	0	.	.
O=C(Nc1ccccc1Cl)c1ccccc1	-1	8.8*	1	1	-1	4	2	5.6*
COc1cc(CN(C(=S)NCC(=O)N2CCCC2)C2CCCC2)cc(OC)c1OC	-1	1	0	1	-2	6	.	.
O=C(CSc1ccccn1)Nc1ccc2c(c1)OCCO2	2	8.4*	4	1	0	10	8.4*	12*
CC1=Nc2cc([N+](=O)[O-])ccc2NC(C)(C)C1	2	11*	4.8*	0	-2	12*	6	2
O=C(CSc1nnnn1C1CCCC1)c1ccc2c(c1)OCCO2	2	8.3*	3	2	-1	9	4	5.4*
O=C(CCl)Oc1ccc2occ(C(=O)c3cccs3)c2c1	0	8.6*	2	1	-1	7	4	6.5*
CCOC(=O)c1nc(S(C)(=O)=O)ncc1Cl	0	34*	0	0	-1	-1	-1	4
COC(=O)[C@]12CCCCC=C1N(Cc1ccc(OC)cc1)C(=O)[C@@H]2CC(=O)NCc1cccc(C(F)(F)F)c1	-2	1	.	0	-2	0	.	.
Cn1nccc1C(=O)N1CCN(c2ccccc2Cl)CC1	-1	8.0*	1	0	-1	0	1	1
CCn1c(=NC(=O)COc2ccccc2)sc2cccc(F)c21	-2	-1	0	0	-2	-1	.	.
CCN1CCCCC(NC(=O)c2cc(OC)c(OC)c(OC)c2)C1=O (configuration not stated)	1	-4	.	0	-1	6	.	.
COc1ccc2c(c1)[C@@]1(OCCC=C[C@H]1C)C(=O)N2Cc1ccc(Br)cc1	-1	1	.	0	-1	-2	.	.
COC(=O)c1ccccc1S(=O)(=O)NC(=O)[C@H]1O[C@@H](n2ccc(=O)[nH]c2=O)[C@H](O)[C@@H]1O	-1	-1	.	0	-1	-2	.	.
O=C(Cc1ccccc1)NC1CCCCN(Cc2ccc(Cl)cc2)C1=O (configuration not stated)	0	-5	.	0	-1	-3	.	.
Cc1ccc(-c2noc(COc3ccccc3C)n2)cc1	-2	2	1	0	-1	2	.	.
O=C(NCc1ccccc1)c1cccc(COc2ccccc2Cl)c1	3	3	-2	-1	-1	9	.	.
SMILES	hcDAF12 agonist	SMARCA2 act	DAX1 inh-1	DAX1 inh-2	ssDAF-12 act	hgDAF-12 ag	SMARCA2 conf	VP16 Luc act
O=[N+]([O-])c1ccccc1NCCNS(=O)(=O)c1ccc(Cl)cc1	-1	0	0	0	-2	1	.	.
C=CCOC(=O)c1sc(NC(=O)c2ccco2)nc1C	5	8.0*	2	3	0	11*	18*	6.7*
CCCCN1CN2Cc3cc(F)ccc3C2CS1(=O)=O (configuration not stated)	-1	-2	.	0	0	2	.	.
CC(=O)N1N=C(c2ccc(Br)cc2)CC1c1cn(C)c2ccccc12 (configuration not stated)	1	-3	0	-1	0	2	.	.
CCN(C[C@H]1N[C@@](Cc2ccccc2)(C(=O)OC)[C@H]2C(=O)N(Cc3ccccc3)C(=O)[C@@H]12)S(=O)(=O)c1ccc(C)cc1	-1	10*	-2	1	-1	2	-7	-1
O=C(OC(c1ccccc1)c1nccc2ccccc12)c1ccccc1 (configuration not stated)	-6	-7	1	-5	-3	-17	.	.
CCOC(=O)[C@]12CCCC3=C1N(CCC3)C(=O)[C@@H](CC(=O)NCCCOC)C2	-1	1	.	0	0	1	.	.
COCc1cc(C)nc(SCC(=O)Nc2ccc(C)c(C)c2)c1C#N	0	8.1*	2	0	0	7	4	4
Cc1ccnc(NC(=O)c2cccc3ccccc23)c1	1	11*	0	2	-1	5	3	2
CC(C)N1CCCCC(NC(=O)c2c(F)cccc2F)C1=O (configuration not stated)	1	-1	.	1	-1	0	.	.
CNC(=S)NNC(=O)c1sc2cc(C(F)(F)F)cnc2c1-c1ccccn1	0	8.0*	-1	0	-1	-4	1	2
CC1CCN(S(=O)(=O)c2ccc3nc(-c4ccccn4)cc(C(=O)NCCN(C)Cc4ccccc4)c3c2)CC1	-1	8.3*	0	-1	-1	-1	27*	0
COC(=O)c1ccccc1NC(=O)CN(c1ccc(C)cc1)S(C)(=O)=O	-2	3	0	0	-1	0	.	.
CCOC(=O)c1csc(Nc2nc3ccc(F)cc3s2)n1	-2	11*	0	-2	-1	-1	-15	20*
COc1cc(-c2nnc(COC(=O)c3cccn3C)o2)cc(OC)c1OC	-3	-2	0	-1	-1	0	.	.
